The campaign covered roughly 16,000 compounds. About 2,600 (16%) were called active. Another 20% or so got no clear call; they are omitted. Calls come from the whole dose curve; as a rule, active = well fitted curve in the direction sought with a large enough effect; inconclusive = small, poorly fitted or top-dose-only effect, or effect the other way; inactive = no such curve, though single readings can be large or run the other way. The list is a sample of the results.

In PubChem BioAssay AID1851 (National Center for Advancing Translational Sciences (NCATS), 2009) one finds AC50 and activity, negative = inhibition data, which are given here for 91 molecules.
% is set by controls: 0 for no effect and ±100 for the full control effect.

In this assay the target is Cytochrome P450 2D6 (Homo sapiens) (UniProt P10635). Nature of the assay: Cytochrome panel assay with activity outcomes. The note with it: recombinant CYP, pro-luciferin dealkylation, luminescence, p450-cyp2d6; series mostly up to 57.1 µM.
Sequence of Cytochrome P450 2D6 (Homo sapiens) (P10635 whole entry, looked up): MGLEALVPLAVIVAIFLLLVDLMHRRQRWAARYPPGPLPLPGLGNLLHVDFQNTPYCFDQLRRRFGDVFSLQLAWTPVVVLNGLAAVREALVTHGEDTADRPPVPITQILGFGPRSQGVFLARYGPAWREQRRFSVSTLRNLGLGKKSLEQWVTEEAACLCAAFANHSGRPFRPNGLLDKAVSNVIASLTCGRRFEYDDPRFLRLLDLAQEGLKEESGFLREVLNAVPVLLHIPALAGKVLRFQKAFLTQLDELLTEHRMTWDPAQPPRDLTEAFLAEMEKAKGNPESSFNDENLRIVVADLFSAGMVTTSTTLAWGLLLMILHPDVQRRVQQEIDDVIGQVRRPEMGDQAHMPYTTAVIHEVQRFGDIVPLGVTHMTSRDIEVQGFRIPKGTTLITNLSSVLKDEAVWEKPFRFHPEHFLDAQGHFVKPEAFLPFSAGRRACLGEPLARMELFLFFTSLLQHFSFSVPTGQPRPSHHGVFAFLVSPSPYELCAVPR
Regarding `COc1ccc(Sc2nc3ccccc3n3c(C(F)(F)F)nnc23)cc1`, the AC50 (commonly the concentration giving half of the maximal activity seen) is “inactive”.

`Cc1ccc(-c2c(C)sc(NC(=O)C3C4CCC(O4)C3C(=O)O)c2C(=O)OC(C)C)cc1` (stereo unspecified): the AC50 entry is “inactive”.

`Cc1ccc(NC(=O)CCSc2nnc3ccccn23)cc1`: the AC50 entry is “inactive”.

`O=C(NOC(=O)c1cc(Br)ccc1Cl)c1cccs1`: the AC50 result is “inactive”.

In the case of `CN1CCc2[nH]nc(-c3n[nH]c4c3CN(C)CC4)c2C1`, the activity, negative = inhibition is 11.7% [at 11.4 µM] (inactive).

As for `CCCCCc1nc2c(=O)[nH]c3ccccc3c2o1`, the AC50 result was “inactive”.

For the molecule `O=C(c1cnccn1)N1CCC2(CC1)CN(Cc1cc(C(F)(F)F)cc(C(F)(F)F)c1)C2`, the AC50 is 0.398 µM (active).

In the case of `CCOC(=O)C1=C(C)N=C2c3ccccc3C(=O)C2C1c1ccc(C)cc1` (stereo unspecified), the AC50 result was “inactive”.

Consider `COc1[nH]c2ccc(F)cc2c1C(=O)OCC1CCN(CCNS(C)(=O)=O)CC1`, for which the AC50 entry is “inactive”.

Take `CC(=O)NC1=NC(=O)C(C)S1` (stereo unspecified): the AC50 result is “inactive”.

Take `Cn1c(-c2ccc3c(c2)OCO3)cnc1NCc1ccccc1`: the AC50 was 0.794 µM (active).

As to `CC(C)(C)CNCCO`, the activity, negative = inhibition was 17.6% [at 11.4 µM] (inactive).

Consider `OC[C@@H]1O[C@@H](n2cnc3c(NC4CCCC4)ncnc32)[C@@H](O)[C@H]1O`, for which the AC50 entry is “inactive”.

Turning to `COc1ccc(NC(=O)C2(c3ccc(NC(=O)c4ccc(OC(C)=O)cc4)cc3)CCCC2)cc1`, the AC50 result was “inactive”.

In the case of `Cc1cc(C(=O)CSC(=S)SC(C)(C)C)ccc1Cl`, the activity, negative = inhibition is -0.319% [at 11.4 µM] (inactive).

As for `CCOC(=O)c1ccc(NC(=O)COc2ccccc2OC)cc1`, the AC50 entry is “inactive”.

For `c1nc(NCCN2CCOCC2)c2cc(-c3ccoc3)ccc2n1`, the half-maximal activity concentration (AC50) is 2 µM (active).

In the case of `Cc1ccc(NC(=O)CCC(=O)NNC(=O)c2ccco2)cc1C`, the AC50 entry is “inactive”.

With `O=C(O)c1nn(-c2ccccc2)ccc1=O`, the AC50 result was “inactive”.

Regarding `CC(C)(C)NC[C@H](O)COc1cccc2c1CCC(=O)N2`, the AC50 result is “inactive”.

Regarding `Cc1noc(NS(=O)(=O)c2ccc(N)cc2)c1C`, the AC50 entry is “inactive”.

On to `COC(=O)C1CCN(CC(=O)Nc2sc3c(c2C#N)CCC3)CC1`, for which the AC50 was 1.12 µM (active).

Turning to `CCN1CCc2nc(NC(=O)CC(c3ccccc3)c3ccccc3)sc2C1`, the half-maximal activity concentration (AC50) is 0.316 µM (active).

With `Cc1ccc(Oc2ncc(CN3CCOCC3)s2)cc1`, the AC50 entry was “inactive”.

As for `CCOC(=O)CSC1=C(C#N)C(C)C2=C(CCCC2=O)N1` (stereo unspecified), the AC50 result is “inactive”.

Turning to `CCCCNC(=S)NNC(=O)CCn1nc(C)c(Br)c1C`, the AC50 result was “inactive”.

For `S=C(NCc1ccco1)N1CCN(Cc2ccco2)CC1`, the concentration at half-maximal activity (AC50) was 7.94 µM (active).

`CO[C@H]1COC(=O)[C@H](C)NC(=O)C/C=C\[C@@H](C)[C@@H](NS(=O)(=O)c2ccc(C)cc2)COC(=O)[C@H](OCc2ccccc2)/C=C\[C@@H]1C`: the activity, negative = inhibition is -11.2% [at 11.4 µM] (inactive).

As to `CO[C@@H]1COC(=O)C/C=C\[C@H](C)COC(=O)[C@H](Cc2ccccc2)NC(=O)C/C=C\[C@H]1C`, the activity, negative = inhibition was 9.42% [at 11.4 µM] (inactive).

For `Cc1noc(C)c1-c1ccc2ncnc(NC3CCNCC3)c2c1`, the AC50 result was “inactive”.

On to `O=C(/C=C/Nc1ccccc1)c1ccc(Oc2ncccn2)cc1`, for which the AC50 result is “inactive”.

For `O=C(CSC1=NCCN1)Nc1ccccc1`, the AC50 is 1.58 µM (active).

With `O=C(O)c1ccc(C(=O)O)c(C(=O)O)c1.[NH-][C@@H]1CCCC[C@@H]1[NH-].[Pt]`, the activity, negative = inhibition was 7.05% [at 11.4 µM] (inactive).

On to `c1coc(CN2CCN(C(c3cccs3)c3nnnn3C3CCCC3)CC2)c1` (stereo unspecified), for which the AC50 is 1.26 µM (active).

Take `CCOC(=O)c1c(C)nc2c(c1-c1ccccc1)C(=O)CC(C)(C)C2`: the AC50 result is “inactive”.

Take `COCCn1c(=O)c(-c2ccc(F)cc2)nc2cncnc21`: the AC50 entry is “inactive”.

As to `N[C@@]1(C(=O)O)CN[C@H](C(=O)O)C1`, the AC50 entry is “inactive”.

On to `COc1ccc(Nc2ncnc3sc(-c4ccccc4)cc23)cc1`, for which the AC50 was 28.2 µM (active).

In the case of `COc1ccc(C(=O)Nc2ccc3c(c2)nc(CN2CCN(C(C)=O)CC2)n3C)cc1`, the AC50 entry is “inactive”.

With `CCOc1ccc(NC(=S)NC(=O)/C=C/c2ccc(C)cc2)c([N+](=O)[O-])c1`, the AC50 result was “inactive”.

For the molecule `COc1ccc(S(=O)(=O)N2CCC(N3CCCCC3)CC2)cc1`, the AC50 is 0.316 µM (active).

In the case of `Cc1[nH]c(N)nc(=S)c1CCCNc1ccccc1`, the activity, negative = inhibition is -8.46% [at 11.4 µM] (inactive).

For `CCC[C@H]1C(=O)N2C(N(C)C)=Nc3ccc(C)cc3N2C1=O`, the activity, negative = inhibition was -3.99% [at 25.6 µM] (inactive).

`O=C(O)[C@@H](O)[C@@H](O)[C@H](O)[C@H](O)CO`: the activity, negative = inhibition is 0.284% [at 11.4 µM] (inactive).

For `CCNC(=O)NC1(C(=O)Nc2ccc3c(c2)OCCO3)CCCCC1`, the AC50 result is “inactive”.

Consider `Cc1ccc(Sc2nc(-c3ccccc3)ccc2C#N)cc1`, for which the AC50 entry is “inactive”.

For `CCNC(=S)N1CC(C)OC(C)C1` (stereo unspecified), the AC50 result is “inactive”.

`Cc1cccc(CNc2ncncc2-c2cccc(NS(C)(=O)=O)c2)c1`: the concentration at half-maximal activity (AC50) is 20 µM (active).

Consider `COc1ccc(N2CCN(CCNC(=O)C3CCN(S(=O)(=O)c4cccs4)CC3)CC2)cc1`, for which the AC50 entry was “inactive”.

Regarding `CN(C)CCOC(=O)c1ccc(N)cc1`, the activity, negative = inhibition is 11.9% [at 11.4 µM] (inactive).

As for `N#C[C@@H](N=Nc1ccccc1C(=O)O)C(N)=O`, the activity, negative = inhibition is -0.182% [at 11.4 µM] (inactive).

Regarding `Cc1c(NC(=O)CSc2nnnn2C)c(=O)n(-c2ccccc2)n1C`, the AC50 entry was “inactive”.

Consider `COc1ccc(-n2c(=O)c(-c3ccc(F)c(F)c3)nc3cncnc32)cc1`, for which the AC50 result was “inactive”.

As to `CCOC(=O)C(C(=O)NCc1ccc(C)cc1)c1ncc(C(F)(F)F)cc1Cl` (stereo unspecified), the AC50 entry is “inactive”.

For the molecule `COc1cccc(-n2ccnc2SCC(=O)Nc2nccs2)c1`, the AC50 is 12.6 µM (active).

Turning to `COc1cc(CNC2CCCC2)cc(Cl)c1OCc1ccccc1Cl`, the AC50 was 0.891 µM (active).

On to `O=C(CC(NS(=O)(=O)c1ccc(Cl)cc1)c1ccco1)NCc1ccco1` (stereo unspecified), for which the AC50 is 5.62 µM (active).

Regarding `Cc1c(C)c2c(c(C)c1O)CC[C@@](C)(CCC[C@@H](C)CCC[C@@H](C)CCCC(C)C)O2`, the activity, negative = inhibition is 14.1% [at 25.6 µM] (inactive).

With `COc1cccc(Cn2c(=O)c(CCc3ccccc3)nc3cnc(OC)nc32)c1`, the AC50 entry was “inactive”.

Take `CCn1c(-c2nonc2NC(=O)c2ccccc2)nc2ccccc21`: the AC50 entry was “inactive”.

As to `Cc1nn(C(C)(C)C)c(OC(=O)c2ccco2)c1Sc1ccccc1`, the AC50 result is “inactive”.

Take `C[C@@H](C(=O)Nc1ccc2ccccc2c1)[C@H]1C[C@]1(C)[C@H](NC(=O)Oc1ccc(F)cc1)c1ccccc1`: the AC50 is 2.51 µM (active).

With `C[N+](C)(C)CCO`, the AC50 entry was “inactive”.

With `CC(=O)NNc1cccc(Cl)n1`, the AC50 entry was “inactive”.

For `O=C(CCNC(=O)c1ccccc1)OCN1C(=O)c2ccccc2C1=O`, the AC50 entry is “inactive”.

Turning to `COc1ncc2nc(C)c(=O)n(CCc3ccccc3)c2n1`, the AC50 result is “inactive”.

Turning to `COc1ccccc1CN(Cc1cc2cc3c(cc2[nH]c1=O)OCCO3)Cc1nnnn1Cc1ccco1`, the half-maximal activity concentration (AC50) was 14.1 µM (active).

For `COc1cccc(CNCc2ccc(SC)cc2)c1OC`, the AC50 is 3.16 µM (active).

Regarding `C(=N\N1CCN(C2c3ccccc3-c3ccccc32)CC1)/c1cccnc1`, the AC50 is 0.631 µM (active).

Turning to `Cc1ccc(N=CC2=C(O)CC(c3ccco3)CC2=O)cc1` (stereo unspecified), the AC50 result was “inactive”.

For `COCC(=O)N1CCC[C@@]2(CCN(C(=O)Nc3cccc(F)c3)C2)C1`, the AC50 result is “inactive”.

For the molecule `C/C(CC(=O)NC1CCCC1)=N\NC(=O)Cc1cccs1`, the AC50 result is “inactive”.

Regarding `CC(C)NC1(C(N)=O)CCN(Cc2ccccc2)CC1`, the concentration at half-maximal activity (AC50) is 0.631 µM (active).

On to `COC(=O)C1=C(C)NC(C)=C(C(=O)OCCSc2ccccc2)[C@@H]1C`, for which the AC50 was 25.1 µM (active).

As for `CCOC(=O)c1sc(NC(=O)CCCCCN2C(=O)c3cccc4cccc(c34)C2=O)nc1C`, the AC50 result was “inactive”.

In the case of `CC(C)(C)C(=O)N1CCc2cc(-c3csc(N)n3)ccc21`, the AC50 result was “inactive”.

For `Cc1cccc(CNc2ncnc3ccc(-c4c(C)noc4C)cc23)c1`, the AC50 is 15.8 µM (active).

Turning to `Cc1cccc(CSc2cccc3cccnc23)c1`, the AC50 entry was “inactive”.

Turning to `CCN(CC)c1ccc(N2C(=O)/C(=C\c3cccnc3)SC2=S)cc1`, the AC50 entry was “inactive”.

In the case of `O=C1CC2(CCCC2)CC(=O)N1CCNC[C@H]1COc2ccccc2O1`, the AC50 was 0.126 µM (active).

Turning to `CSc1nsc(SC)c1NC(=O)Nc1ccccn1`, the AC50 result is “inactive”.

Regarding `COc1ccc(C2C(C#N)=C(N)OC3=C2C(=O)CC(C)(C)C3)c([N+](=O)[O-])c1OC` (stereo unspecified), the AC50 entry was “inactive”.

On to `CC(C)(C)COS(=O)OCC(C)(C)C`, for which the activity, negative = inhibition is -1.05% [at 11.4 µM] (inactive).

Turning to `C=CCSc1nc2ccccc2c(=O)n1Cc1ccco1`, the activity, negative = inhibition is -11.2% [at 11.4 µM] (inactive).

As for `COC(=O)[C@@]1(Cc2ccc(OC)cc2)[C@@H]2[C@@H](CC(=O)[C@H]2CC(=O)C(=O)N(C)C)CN1C(=O)c1ccccc1`, the AC50 result was “inactive”.

With `COc1ccc(/C=N/NC(=O)C2CCN(c3ncc(C(F)(F)F)cc3Cl)CC2)cc1`, the AC50 entry is “inactive”.

`O=C(O)C[C@@H](C(=O)O)C1c2ccccc2-c2ccccc21`: the activity, negative = inhibition is 6.65% [at 11.4 µM] (inactive).

On to `O=C(O)/C=C\C=C/c1ccc2c(c1)OCO2`, for which the activity, negative = inhibition is -10.2% [at 11.4 µM] (inactive).

As to `O=C(N/N=C/c1ccccn1)c1ccc(Br)o1`, the AC50 result is “inactive”.

For the molecule `COC(=O)C1CCN(c2cc(=O)n(C3CCCCC3)c(=O)[nH]2)CC1`, the AC50 entry was “inactive”.

As to `CCOC(=O)c1sc(NC(=O)CSc2nc(C)cc(C)n2)c(C#N)c1C`, the AC50 entry is “inactive”.
